PLK1 PBD block: blocks phosphopeptide binding to human PLK1 polo-box domain | AID 720504 | 360,000 compounds, 2.8% hits | Plk1 PBD binding of FITC phosphopeptide, fluorescence polarization | Potency, µM, usual class: inhibitors; further: series mostly up to about 57 µM; nearly all actives have a fitted effect of over 65% in size
mIDH1 inhibitor: blocks human mutant IDH1 R132H enzyme; O75874; IDH1-R132H enzyme, NADPH consumption, diaphorase/resazurin fluorescence; Potency, µM (series often up to 76.6 µM), actives largely listed as inhibitors; 390,000 compounds, 0.093% hits; AID 602179; further: nearly all actives have a fitted effect of over 65% in size
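IDH1-R132H (0.5 ug/mL) preincubated 30 min with compound, then NADPH (0.016 mM) and alpha-KG (2 mM) added; 80 min at RT, pH 7.5. Remaining NADPH coupled via diaphorase/resazurin to fluorescence (540/590 nm); concentration-response curves normalized to no-enzyme control.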
TrxR1 substrate: is turned over as a substrate by rat TrxR1. AID 588456. 390,000 compounds, 0.01% hits. O89049. purified TrxR1 substrate turnover, NADPH consumption readout. Potency, µM (doses to about 114 µM); further: nearly all actives have a fitted effect of over 50% in size
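Rat TrxR1, dispensed at 90 nM, was prereduced with 400 uM NADPH (final) for 5 min at ~22 deg C, then incubated with compound 15 min before 400 uM selenite. A first-read NADPH fluorescence drop versus no-compound background flagged substrates.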
TrxR1 inh: blocks rat thioredoxin reductase 1; 390,000 compounds, 1% hits; recombinant rTrxR1, NADPH fluorescence consumption, selenite substrate; Potency, µM (highest dose often 114 µM), usual class: inhibitors; further: nearly all actives have a fitted effect of over 65% in size
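Rat TrxR1 (90 nM in the dispensed reagent) was pre-reduced with 400 uM NADPH for 5 min at room temperature, then incubated with compound for 15 min. After 400 uM selenite was added, NADPH fluorescence (Ex 340/Em 450 nm) was followed for 8 min.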
Sfp inh: inhibitors of Bacillus subtilis Sfp phosphopantetheinyl transferase; Q9F4F7; Biochemical Sfp PPTase activity, qHTS; Potency, µM, hits mostly inhibitors; 310,000 compounds, 3.5% hits; AID 1490;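 further: the enzyme is Sfp with the accession as filed and its product quenches rhodamine fluorescence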
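Buffer: 50 mM Hepes-Na pH 7.6, 10 mM MgCl2, 0.01% Nonidet P-40, 0.01% BSA. Enzyme 15 nM, pre-exposed to compound 15 min; substrates then added and fluorescence change tracked over 30 min.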
VDR inhibitor: inhibitors of human vitamin D receptor; Potency, µM, actives largely listed as inhibitors; 400,000 compounds, 0.93% hits; P11473; VDR-SRC2-3 peptide fluorescence polarization, 2 h
Target sequence (P11473 whole entry, looked up): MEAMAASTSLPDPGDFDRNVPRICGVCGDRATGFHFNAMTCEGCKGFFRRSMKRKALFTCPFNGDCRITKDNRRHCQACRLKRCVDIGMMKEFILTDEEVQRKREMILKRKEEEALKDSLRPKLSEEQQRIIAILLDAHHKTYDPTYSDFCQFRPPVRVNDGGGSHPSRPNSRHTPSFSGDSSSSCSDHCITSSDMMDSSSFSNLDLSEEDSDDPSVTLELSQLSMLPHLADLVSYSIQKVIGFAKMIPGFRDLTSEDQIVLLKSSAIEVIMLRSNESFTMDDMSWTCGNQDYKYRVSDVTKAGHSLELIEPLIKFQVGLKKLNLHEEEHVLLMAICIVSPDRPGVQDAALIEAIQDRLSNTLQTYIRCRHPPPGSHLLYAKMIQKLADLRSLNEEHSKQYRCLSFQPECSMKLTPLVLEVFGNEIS
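Two reagent solutions held at 4 deg C in the dark were dispensed, compounds pinned at 23 nl, and the mixture incubated 2 h at room temperature. Read-out: fluorescence polarization of VDR–SRC2-3 peptide binding.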
Of the large screens only hits and unclear results are named; the others gave an inactive call; ! = not confirmed by another sample. Shown are actives, neighbours in structure and some others; about 5.2% of the full set was active somewhere. The call rests on the fitted dose curve; in most records, active means well fitted curve in the direction sought with a large enough effect; inconclusive means small, poorly fitted or top-dose-only effect, or another doubt; inactive means no such curve, though single readings can be large; an effect the other way counts as inactive or inconclusive.

CN1CCN(/N=C/c2nc(-c3cccc([N+](=O)[O-])c3)n3ccccc23)CC1	Sfp inh 79µM
O=C1c2cccc(O)c2C(=O)c2c(O)cccc21	Sfp inh 28.2µM!, VDR inhibitor inconclusive (no result: PLK1 PBD block, mIDH1 inhibitor, TrxR1 substrate, TrxR1 inh)
CCCCOC(=O)c1sc2nc(N3CCOCC3)c3c(c2c1N)CC(C)(C)OC3	Sfp inh inconclusive
CCN1C(=O)/C(=C2\SC(=S)N(CCCOC)C2=O)c2ccccc21	none
COc1ccc(CNC(=O)CCSc2nc(-c3ccc4c(c3)OCO4)cc(C(F)(F)F)n2)cc1	Sfp inh 79µM
CCCCCCCCCCCCCCCCCCc1ccc(C(=O)/C=C\C(=O)O)cc1	VDR inhibitor inconclusive (no result: PLK1 PBD block, mIDH1 inhibitor, TrxR1 substrate, TrxR1 inh)
Cc1cc(C)c(OCC(O)CNC(C)(C)C)c(C)c1 (stereo not drawn)	PLK1 PBD block 24µM
O=C(Nc1ccc(Cl)cc1Cl)[C@@H]1CC=C[C@@H]2CCN(C3CC3)C(=O)[C@@H]21	none (no result: PLK1 PBD block, mIDH1 inhibitor, Sfp inh, VDR inhibitor)
COc1ccc(N2CCN(C(c3ccccc3F)c3sc4nc(-c5ccco5)nn4c3O)CC2)cc1 (stereo not drawn)	none (no result: PLK1 PBD block, Sfp inh)
O=C(NNc1nc(-c2ccccc2)cs1)c1ccccc1	PLK1 PBD block inconclusive, Sfp inh 45µM
CCOc1cc(Br)cc(/C=C2\SC(=Nc3ccccc3)NC2=O)c1O	PLK1 PBD block inconclusive, VDR inhibitor inconclusive
COc1ccc(-c2cnc3nc(/N=C/N(C)C)nn3c2/N=C/N(C)C)cc1	PLK1 PBD block 23.8µM
CNC(=S)N(Cc1ccco1)Cc1cc2cc3c(cc2[nH]c1=O)OCCO3	PLK1 PBD block 27µM, TrxR1 inh inconclusive, Sfp inh 28µM
O=c1cc(C(F)(F)F)nc(SCc2cccc3ccccc23)[nH]1	PLK1 PBD block 30µM
Cc1cccc(C2=NOC(=O)/C2=C\c2ccccc2F)c1	none (no result: Sfp inh)
CCCSc1nnc(NC(=O)CSc2sc3c(O)cc(=O)[nH]c3c2C#N)s1	PLK1 PBD block 16.8µM, Sfp inh inconclusive
Cc1cc(C)nc(N/N=C/c2sccc2C)n1	PLK1 PBD block 19µM, VDR inhibitor inconclusive
Cc1cccc[n+]1C1C(c2ccccc2)C(C#N)=C(C(=C=[N-])C#N)NC1(O)C1CC1 (stereo not drawn)	PLK1 PBD block inconclusive
COc1ccc(OC)c(S(=O)(=O)Nc2c(C)n(C)n(-c3ccccc3)c2=O)c1	none
O=C(Nc1cccc(-c2nc3ccccc3c(=O)o2)c1)c1ccccc1	PLK1 PBD block 21µM
Cn1cnnc1SCC(=O)Nc1sc2c(c1C#N)CCCCC2	Sfp inh 50.1µM
O=c1oc2cc(O)ccc2cc1-c1ccc2c(c1)OCCO2	none (no result: PLK1 PBD block, mIDH1 inhibitor, TrxR1 substrate, TrxR1 inh)
Cc1ccc(S(=O)(=O)/N=C2/NC(=O)/C(=C\c3cc(Br)cc(Br)c3O)S2)cc1	Sfp inh inconclusive, VDR inhibitor 50.1µM
CCCc1nnc(NC(=O)CS(=O)(=O)c2ccccc2)s1	none
CC(=O)N[C@@H](CCCNC(=N)N)C(=O)N[C@H](CC1CCCCC1)C(=O)N[C@@H]1CCC2SC[C@@H](C(=O)N[C@H](CCCNC(=N)N)C(=O)N[C@H](Cc3ccc(Cl)cc3)C(N)=O)N2C1=O (stereo partly drawn)	none (no result: PLK1 PBD block, mIDH1 inhibitor, TrxR1 substrate, TrxR1 inh)
Cc1ccc2c(c1)CC1(CN2C)C(=O)OC(C)(C)OC1=O	TrxR1 inh 20µM!
COc1cccc(C2=N/C(=C\N(C)C)C(=O)O2)c1	PLK1 PBD block 16.8µM
Cc1cccc(OCc2nnc(SCCC(=O)O)n2-c2ccccc2)c1	Sfp inh 50.1µM
CC(=O)Nc1nc(-c2cccs2)cs1	Sfp inh 50µM
CCOc1ccc(S(=O)(=O)NCC(c2cccs2)S(=O)(=O)c2ccc(C)cc2)cc1 (stereo not drawn)	TrxR1 inh 0.891µM (no result: PLK1 PBD block, Sfp inh)
COC(=O)c1c(NC(=O)CSc2nc(-c3ccco3)cc(C(F)(F)F)n2)sc2c1CCCC2	PLK1 PBD block inconclusive
O=C(c1ccccc1)c1ccc(OCC(O)CNCc2cccc(Cl)c2)cc1 (stereo not drawn)	Sfp inh 89µM
COC(=O)[C@H](Cc1ccccc1)NC(=O)O[C@@H]1C(=O)c2ccc(OC)cc2O[C@H]1c1cccc(C(F)(F)F)c1	none (no result: PLK1 PBD block, mIDH1 inhibitor, TrxR1 substrate, TrxR1 inh)
O=C(CN1C(=O)S/C(=C\c2ccc(Cl)cc2)C1=O)NC1C=CS(=O)(=O)C1 (stereo not drawn)	PLK1 PBD block 19µM, VDR inhibitor inconclusive
OC(CNCc1ccco1)Cn1c2ccc(Br)cc2c2cc(Br)ccc21 (stereo not drawn)	Sfp inh 20µM
Clc1cccc(CNc2ncnc3nc[nH]c23)c1	none (no result: PLK1 PBD block, mIDH1 inhibitor, Sfp inh, VDR inhibitor)
CC(C)CNc1ncnc2c1ncn2[C@H]1CN(Cc2ccc3c(c2)OCO3)C[C@@H](CO)O1	none (no result: mIDH1 inhibitor, TrxR1 substrate, TrxR1 inh, Sfp inh, VDR inhibitor)
Cc1c(N2C(=O)/C(=C\C3CC=CCC3)SC2=S)c(=O)n(-c2ccccc2)n1C (stereo not drawn)	PLK1 PBD block inconclusive, Sfp inh 50.1µM, VDR inhibitor 50.1µM
Cc1cc(C)nc(SCC(=O)c2cc3ccccc3oc2=O)n1	Sfp inh 18µM
COC(=O)C1(C(=O)OC)c2cc3c(cc2CN(S(=O)(=O)c2ccc(C)cc2)C1CC(C)=O)OCO3 (stereo not drawn)	none (no result: mIDH1 inhibitor, TrxR1 substrate, TrxR1 inh, Sfp inh, VDR inhibitor)

Screens as filed in PubChem.
